What all share (test): NCI-60 one-dose screen, 48 h (100 = growth as untreated, 0 = no growth, -100 = all killed)
Conditions in all cases: 10 µM unless noted

The subject of assay [1] is RPMI-8226 leukemia.
Assay [2] deals with OVCAR-8 ovarian.
Assay [3] relates to OVCAR-5 ovarian.
Assay [4] relates to OVCAR-4 ovarian.
Assay [5] deals with SK-OV-3 ovarian.
Assay [6] concerns IGROV1 ovarian.
Assay [7] concerns OVCAR-3 ovarian.
The test system of assay [8] is HS 578T breast.
Assay [9] has as its system NCI/ADR-RES ovarian.
The subject of assay [10] is T-47D breast.
The subject of assay [11] is BT-549 breast.
Assay [12] relates to MDA-MB-435 melanoma.
The subject of assay [13] is SW-620 colon.
For assay [14], the system named is MCF7 breast.
Assay [15] has as its system HCT-116 colon.
Assay [16] deals with KM12 colon.
In assay [17] the test system is HCC-2998 colon.

Each structure is given as a SMILES string. About 83,000 compounds went through this panel and 20% of them were active in at least one assay; those are over-represented in the sample as a whole.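 A percent growth of 40 corresponds to 60% growth inhibition; 0 means no net growth; -100 means all cells died. Active threshold: below 10.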 Unmarked numbers belong to inactive results. Activity calls are given as the source filed them.

The values below come from PubChem BioAssay (NCI).

As to `O=C(Nc1ccc2c(c1)OCCO2)C(=O)c1c[nH]c2ccccc12`, the growth in assay [1] is 21.6%; in assay [2] it was 53.5%; in assay [3], 45.2%; in assay [4] it was 51.2%; in assay [5] it was 12.8%; in [6], 44.5%. The growth in assay [7] is -45.1% (active); in [8] it was 13.1%; in [9], -30.3% (active); in assay [10] it was 42.7%; in [11], 44.2%; in [12], -29.1% (active). The growth was 18% in [13], 18.4% in [14], 14.7% in assay [15] and 10.8% in assay [16].

On to `O=C(Nc1cccc(-n2cc(-c3ccncc3)c(-c3ccc(Cl)c(O)c3)n2)c1)Nc1cc(C(F)(F)F)cc(C(F)(F)F)c1`, for which the growth in [1] was -10.9% (active); in [2] it was -12.2% (active); in [3] it was -32.9% (active); in assay [4], 0.865% (active); in assay [5], -24.3% (active); in assay [6], 4.8% (active). Further, the growth in assay [7] is -67.5% (active); in [8], -26% (active); in assay [9], 4.72% (active); in assay [10] it was 12.1%; in assay [11], -35.9% (active); in assay [12], -31.1% (active). Also, the growth in assay [13] was 3.32% (active); in assay [14], 2.71% (active); in [15], -59.1% (active); in assay [17] it was -56.9% (active); in [16], -50.3% (active).

For `COc1ccc(-c2c(N)n[nH]c2-c2cc(OC)c(OC)c(OC)c2)cc1`, the growth is 27% in assay [1]; 21.2% in assay [2]; 37.5% in assay [3]; 47.7% in [4]; 15.4% in assay [5]; 26.9% in assay [6]. Moreover, the growth was -36.1% (active) in [7]; -8.33% (active) in assay [8]; -20.2% (active) in assay [9]; 75.1% in assay [10]; 50.9% in [11]; -40.7% (active) in assay [12]. Besides, the growth in assay [13] is 21%; in assay [14], 23%; in [15], 9.76% (active); in assay [16], 14%.

In the case of `N/C(=N\S(=O)(=O)c1ccccc1)Nc1nc2ccccc2s1`, the growth in assay [1] was 88.6%; in [2] it was 87.6%; in assay [3] it was 96.9%; in assay [4], 100%; in [5] it was 85.4%; in [6], 90.8%. Moreover, the growth in [7] is 107%; in assay [8], 98.2%; in [9], 91.8%; in assay [10] it was 75.9%; in [11], 95.5%; in [12], 101%. In addition, the growth in [13] is 99.6%; in assay [14], 90.6%; in [15], 97.5%; in assay [17] it was 107%; in [16], 93%.

Take `CCC(=O)OC1=CN2C(=NC(c3ccc(N)cc3)=CC2c2cc(OC)c(OC)c(OC)c2)S1` (centres undefined): the growth in [1] is 17.9%; in [2] it was 36.6%; in assay [3], 77.7%; in [4], 57.3%; in [5] it was 68.1%; in [6], 65.4%. Moreover, the growth in [7] was 24.1%; in [8] it was 49%; in assay [9] it was 66.9%; in [10], 58.2%; in assay [11] it was 26.8%; in assay [12], 23.1%. Also, the growth in [13] is 28.3%; in assay [14], 16.7%; in assay [15], 17.9%; in [17], 89%; in [16], 47.4%.

As for `Cc1ccc(S(=O)(=O)NCCNc2nccc(-c3c(-c4ccc(O)cc4)nc4sccn34)n2)cc1`, the growth was 85.9% in [1]; 89.3% in assay [2]; 135% in assay [3]; 102% in [4]; 107% in [5]; 97.1% in assay [6]. For the same molecule, the growth was 110% in assay [7]; 106% in assay [8]; 97.8% in [9]; 85% in [10]; 106% in [11]; 86.4% in [12]. Besides, the growth in assay [13] is 126%; in [14], 93.7%; in assay [15], 100%; in [16], 100%.

Consider `CN(C)CC(C(=O)c1ccccc1)c1ccccc1` (centres undefined), for which the growth in assay [1] is -34.4% (active); in assay [2], 9.37% (active); in [3] it was 59.3%; in [4] it was 43.1%; in [5], 88.4%; in assay [6], 48.6%. The growth in assay [7] is -92.6% (active); in assay [8], 60.5%; in assay [9], 17.1%; in assay [10], 66.6%; in [11], 23.3%; in assay [12], 23.1%. Besides, the growth in assay [13] was -61.9% (active); in assay [14] it was 10.5%; in assay [15], -94.7% (active); in assay [17], 74.9%; in [16], 10.8%.

`C=COC(=O)CCCCCCCCC`: the growth in [1] was 100%; in [2] it was 101%; in assay [3], 111%; in assay [4], 109%; in assay [5], 111%; in [6], 97.1%. Further, the growth in assay [7] is 120%; in assay [8] it was 102%; in assay [9] it was 103%; in assay [10] it was 110%; in assay [11] it was 108%; in assay [12] it was 106%. Further, the growth in assay [13] was 99.1%; in assay [14] it was 101%; in [15], 109%; in assay [17], 101%; in assay [16], 106%.

As for `COc1ccc(N2CCN(Cc3cc(C(=O)/C=C/c4c[nH]c5ccccc45)ccc3O)CC2)cc1`, the growth in assay [1] is 94.8%; in [2], 95.5%; in assay [3], 106%; in [4], 93%; in assay [5], 93.5%; in assay [6] it was 109%. Moreover, the growth was 114% in [7]; 105% in assay [8]; 106% in [9]; 93.8% in assay [10]; 107% in [11]; 105% in [12]. Moreover, the growth is 104% in assay [13], 97.4% in [14], 110% in assay [15] and 110% in assay [16].
